# In article PMC7819943, “Rice protein-binding microarrays: a tool to detect cis-acting elements near promoter regions in rice”:
# In all, about 35,000 sequences were measured (“fluorescence intensity (a.u.)”: median about 10,000, highest 2% from about 52,000 on). What follows is part of a selection rich in the highest values, with near analogues and random picks from the rest.
# Molecular target: T1, OsWOX13 (Oryza sativa, UniProt Q5QMM3 1-267)
# T1 sequence: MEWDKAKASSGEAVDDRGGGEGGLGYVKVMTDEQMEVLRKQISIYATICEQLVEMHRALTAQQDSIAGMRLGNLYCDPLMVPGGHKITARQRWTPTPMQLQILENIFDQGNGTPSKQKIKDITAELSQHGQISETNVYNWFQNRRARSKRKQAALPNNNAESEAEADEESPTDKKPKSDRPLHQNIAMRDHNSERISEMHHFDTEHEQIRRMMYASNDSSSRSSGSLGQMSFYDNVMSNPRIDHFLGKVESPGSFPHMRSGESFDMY
# Test: protein-binding microarray (RPBM); PBS, 2% BSA, 51.3 ng/ul salmon testes DNA, 50 uM zinc acetate, 200 nM TF, 25 C, 1 h; high values mean tight binding
# Details: protein: recombinant; tags: N-terminal polyhistidine and DsRed monomer fusion (pET32a); label: CyDye5-dUTP incorporated in the synthesized complementary strand; 3' TTTTT single-stranded linker to array surface; dsDNA, one strand shown
# Outline: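 Ni–NTA purification followed expression in E. coli BL21-CodonPlus of transcription factors fused N-terminally to a polyhistidine tag and DsRed. At 200 nM in PBS with 2% BSA, salmon testes DNA and 50 µM zinc acetate, the protein was incubated for 1 h at 25 °C with a custom Agilent array that had been primer-extended with Cy5-dUTP and blocked with 2% BSA. After washing, the array was read on an Axon 4000B scanner. The binding signal is per-feature fluorescence intensity in arbitrary units.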
row,Sequence,binding signal
1,ATTGCAGATTGATTTATCTCGTCAAGATTGATGAGCATGCCGGAGTCACCTAGTGCAG,63500 fluorescence intensity (a.u.)
2,TGATTGGTAATCAATCAATTATTATCATATACTCGCACTGCGGAGTCACCTAGTGCAG,62300 fluorescence intensity (a.u.)
3,TATGATTAAAATTGTTTTGAACCATTGCACGCACCAGCATCGGAGTCACCTAGTGCAG,18500 fluorescence intensity (a.u.)
4,TCTAAATTGTATTTCTATATGGACTCTAGTCTCCTCTTCACGGAGTCACCTAGTGCAG,14000 fluorescence intensity (a.u.)
5,TTCGATTTAACTGTTCTATTACTGAGGTACTCTTCGATTTCGGAGTCACCTAGTGCAG,6940 fluorescence intensity (a.u.)
6,ATTTTGAAGTTCCTGTAAGTTGGACATATCTACTGGTTCCCGGAGTCACCTAGTGCAG,65500 fluorescence intensity (a.u.)
7,CCTAATTAATCCGTCATTAGCAAATGTTTATTGTAGCACCCGGAGTCACCTAGTGCAG,41300 fluorescence intensity (a.u.)
8,AGTAATTAGTATGACCACCCTAATATACGGTAGTATGGTACGGAGTCACCTAGTGCAG,27200 fluorescence intensity (a.u.)
9,TACCTCGCGACTAATTGGGCCTCCACTAACACCTAGATTCCGGAGTCACCTAGTGCAG,4340 fluorescence intensity (a.u.)
10,TGTTTAAGTTTGTCCTAATTACCTGTCACATTTTCCGTGCCGGAGTCACCTAGTGCAG,8460 fluorescence intensity (a.u.)
11,ATTAGGTGTTTCCAGTTAATTAAAGTCATGTAGTACGGATCGGAGTCACCTAGTGCAG,3680 fluorescence intensity (a.u.)
12,CTCCTTAATTTACTTATTTGTCTTTAATTGGTTCTCGCACCGGAGTCACCTAGTGCAG,33700 fluorescence intensity (a.u.)
13,AAAATTGACTATAAATGATTTGGAGCCGGTAGTTGGCTATCGGAGTCACCTAGTGCAG,51700 fluorescence intensity (a.u.)
14,ATAATAATTAGTCATAAAGACAAGTGCTTATGCCCACTTACGGAGTCACCTAGTGCAG,16700 fluorescence intensity (a.u.)
15,TTAAAATTATGTTTGAAAATTTAAATTTTAGACGCGGCTTCGGAGTCACCTAGTGCAG,14900 fluorescence intensity (a.u.)
16,CATTTGACTGAACAAGAACAGTAGGATCAATCTTTGTGCACGGAGTCACCTAGTGCAG,16900 fluorescence intensity (a.u.)
17,GAGATTTGTTTGATGTATCAGGGTGTCACGTTGTCATGTTCGGAGTCACCTAGTGCAG,3440 fluorescence intensity (a.u.)
18,ACTTTCTGTCAATTAGCCATTAGGTCAGTAGCCCAAAGTCCGGAGTCACCTAGTGCAG,24300 fluorescence intensity (a.u.)
19,ACCTTAAATTTGTAGTTGATTTTAGGGTTTTCTCATTGAACGGAGTCACCTAGTGCAG,27700 fluorescence intensity (a.u.)
20,GAAACATGTTGAGATTGATTTACATTTTGTGCGCGAGAAGCGGAGTCACCTAGTGCAG,18000 fluorescence intensity (a.u.)
21,ACTACTAAGTTAATTGCATTTTACTTCTCTCTCAATCTCGCGGAGTCACCTAGTGCAG,10000 fluorescence intensity (a.u.)
22,GTGATTGATGTAAATGCCTTAACGGTCCAGCACCTCAGCTCGGAGTCACCTAGTGCAG,61200 fluorescence intensity (a.u.)

row,Sequence,binding signal
1,TCTAATTAATTTGTCATTAGCAAATGTTTATTGTAGCATCCGGAGTCACCTAGTGCAG,58400 fluorescence intensity (a.u.)
2,TCTAATTTCTTCCCTTGCAGATTGATCTTGTTAGTGAGCCCGGAGTCACCTAGTGCAG,20700 fluorescence intensity (a.u.)
3,TCGAGATGGATAATTAGATTGATTGATTGGCCGATAGCCCCGGAGTCACCTAGTGCAG,65100 fluorescence intensity (a.u.)
4,AGCTATTAGTAGATTGGCTATAAATGAATTGGAGTTAGTACGGAGTCACCTAGTGCAG,14900 fluorescence intensity (a.u.)
5,GGGGATTAATGGATTATAATGTGTCTTATAACTAAAAGGACGGAGTCACCTAGTGCAG,15100 fluorescence intensity (a.u.)
6,GCCCTTGATTTCTGACTAGATTTGTGTTATTCTACTTACACGGAGTCACCTAGTGCAG,27200 fluorescence intensity (a.u.)
7,ATATGATAGAAAAGTTGTGTATGTATGAAATGTTTGATGTCGGAGTCACCTAGTGCAG,9060 fluorescence intensity (a.u.)
8,GTCATGTGATTGATGATTCAGCATCCCTTGAGGCTCAGTGCGGAGTCACCTAGTGCAG,53600 fluorescence intensity (a.u.)
9,ATTAATGATTGATAGTCAGTCACTTAGCCATGTTATTTTGCGGAGTCACCTAGTGCAG,65500 fluorescence intensity (a.u.)
10,CAAAACTGAGTACATTGGATTGGACCATCTAAAAGGAAATCGGAGTCACCTAGTGCAG,4580 fluorescence intensity (a.u.)
11,GCGGATTAATTACTACTGGGCTGGCATTCTGATCACTTTGCGGAGTCACCTAGTGCAG,25400 fluorescence intensity (a.u.)
12,TTCGTAAATTTGATCGAATTTGGCTTTTAGACGCTGGACACGGAGTCACCTAGTGCAG,19200 fluorescence intensity (a.u.)
13,TTAAATCAATAATTAAATATATTTTCATAATAAATTTGTGCGGAGTCACCTAGTGCAG,27500 fluorescence intensity (a.u.)
14,CTCCACTAATCCTACCAATTAACGAGTCGTACTCAATAATCGGAGTCACCTAGTGCAG,7550 fluorescence intensity (a.u.)
15,AGTTACTAATTGATTCAGATGCATGGCAGTATAATTGTCTCGGAGTCACCTAGTGCAG,44900 fluorescence intensity (a.u.)
16,AAAATTATATAATTATAATTTATTTTATTGCAACTTGATTCGGAGTCACCTAGTGCAG,27000 fluorescence intensity (a.u.)
17,TTAATAATTATTGTAAAATTTAATTTATATTTATTTGAATCGGAGTCACCTAGTGCAG,22600 fluorescence intensity (a.u.)
18,TTAATTATTGTGAGTAATAGATTAACGACACACGTGTTGACGGAGTCACCTAGTGCAG,23300 fluorescence intensity (a.u.)
19,AAACATTAATTAATACCATAATAGTTAGGTGACAATTGACCGGAGTCACCTAGTGCAG,27100 fluorescence intensity (a.u.)
20,TCTCTTACTCTTGTTGATTGACACCGGTCATCAGTAGTTCCGGAGTCACCTAGTGCAG,43200 fluorescence intensity (a.u.)
21,TGGGCCTGATTAACATGTGCTGTAGAATCGTACAACTGTGCGGAGTCACCTAGTGCAG,7530 fluorescence intensity (a.u.)
22,TGATTAACAGCAACCATAGACGGGACAGGCCAGCCCACCACGGAGTCACCTAGTGCAG,3260 fluorescence intensity (a.u.)
